The values that follow come from PubChem BioAssay (NCATS).

Common to all, as to experiment: Primary qHTS to identify gynecologic anti-cancer compounds using libraries of approved drugs and bioactive compounds (AID 1345084); further: nearly all actives have a fitted effect of over 55% in size
One assay deals with CASKI. The settings on record: Gynecologic cancer cell panel viability, ATPlite luminescence, 48 h; series mostly up to 57.5 µM. The essentials: (§1)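 Measured: luminescence after ATPlite addition (15 min, RT). Exposure: 48 h, 37 C, 5% CO2.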
A general note: ATP-based viability assays read luminescence as a measure of living cells.

For another assay, the system named is Es-2. The settings on record: Gynecologic cancer cell panel viability, ATPlite luminescence, 48 h; series mostly up to 57.5 µM. The essentials:
as §1

For a further assay, the system named is HeLa. The following applies: Gynecologic cancer cell panel viability, ATPlite luminescence, 48 h; series mostly up to 57.5 µM. The essentials: as §1
For the next assay, the system named is Hek293T. The settings on record: Gynecologic cancer cell panel viability, ATPlite luminescence, 48 h, control line for the selectivity index; series mostly up to 57.5 µM. The procedure, abridged:
as §1

The next assay deals with JEG-3. The following applies: Gynecologic cancer cell panel viability, ATPlite luminescence, 48 h; series mostly up to 57.5 µM. The procedure, abridged:
as §1

The next assay deals with PA-1. The following applies: Gynecologic cancer cell panel viability, ATPlite luminescence, 48 h; series mostly up to 57.5 µM. The procedure, abridged:
as §1

The test system of a further assay is SKOV3. The settings on record: Gynecologic cancer cell panel viability, ATPlite luminescence, 48 h; series mostly up to 57.5 µM. The procedure, abridged: as §1
The next assay concerns Tov-21-G. The following applies: Gynecologic cancer cell panel viability, ATPlite luminescence, 48 h; series mostly up to 57.5 µM. The essentials:
as §1

The subject of a further assay is Tov112D. The following applies: Gynecologic cancer cell panel viability, ATPlite luminescence, 48 h; series mostly up to 57.5 µM. The procedure, abridged: as §1
Another assay relates to OV90. The settings on record: Gynecologic cancer cell panel viability, ATPlite luminescence, 48 h; series mostly up to 57.5 µM. The procedure, abridged: as §1

SMILES strings stand for the structures. Inconclusive results are not listed. Active and inactive are the calls of the source. The call rests on the fitted dose curve; in most records, active means well fitted cell-killing curve with a large enough effect; inconclusive means small, poorly fitted or top-dose-only effect, or effect the other way; inactive means flat fitted curve, though single readings scatter.
Potency means the concentration at half of the fitted maximal effect.

As for `CN1CCN(C2=Nc3cc(F)ccc3Cc3ccccc32)CC1`, the Potency entry with CASKI, in the assay on Es-2, with HeLa, with Hek293T, with JEG-3 and in the assay with PA-1 was “inactive” each time. In addition, the Potency entry in the assay on SKOV3, with Tov-21-G and in the assay with Tov112D was “inactive” in each case.
As to `CC(=C(CCOC(=O)C(C)C)SSC(CCOC(=O)C(C)C)=C(C)N(C=O)Cc1cnc(C)nc1N)N(C=O)Cc1cnc(C)nc1N`, the Potency result with CASKI, with Es-2, in the assay with HeLa, in the assay on JEG-3, in the assay with OV90 and with PA-1 was “inactive” each time. Besides, the Potency result in the assay on SKOV3, in the assay with Tov-21-G and with Tov112D was “inactive” throughout.
`CCN(CC)CCOC(=O)C1(c2ccccc2)CCCC1`: the Potency result with CASKI, in the assay on Es-2, in the assay on HeLa, in the assay with Hek293T, with JEG-3 and with PA-1 was “inactive” each time. In addition, the Potency result in the assay with SKOV3, in the assay on Tov-21-G and in the assay with Tov112D was “inactive” each time.
As for `CCc1oc2ccccc2c1C(=O)c1cc(Br)c(O)c(Br)c1`, the Potency result in the assay with CASKI, in the assay on Es-2, in the assay on Hek293T, in the assay with JEG-3, with OV90 and in the assay with PA-1 was “inactive” in each case. In addition, the Potency entry in the assay on Tov-21-G and in the assay with Tov112D was “inactive” each time.
In the case of `CC(CNC1CCCCC1)OC(=O)c1ccccc1` (centres undefined), the Potency entry with CASKI, in the assay with Es-2, in the assay on HeLa, with Hek293T, in the assay on JEG-3 and in the assay with PA-1 was “inactive” in each case. In addition, the Potency entry in the assay on SKOV3, with Tov-21-G and in the assay on Tov112D was “inactive” in each case.
For the molecule `CC(C)(Cc1c[nH]c2ccccc12)NCC(O)COc1ccccc1C#N` (centres undefined), the Potency result in the assay on CASKI, with Es-2, with HeLa, in the assay on Hek293T, in the assay on JEG-3 and in the assay on PA-1 was “inactive” in each case. For the same molecule, the Potency entry with Tov-21-G and in the assay with Tov112D was “inactive” in each case.
`Cc1cc(CC(=O)O)c(C)n1-c1ccc(Cl)cc1`: the Potency entry with CASKI, in the assay with Es-2, with HeLa, with JEG-3, with OV90 and in the assay with PA-1 was “inactive” each time. In addition, the Potency entry in the assay with SKOV3, in the assay with Tov-21-G and in the assay on Tov112D was “inactive” throughout.
In the case of `CCN(CC)CCOc1ccccc1C(=O)CCc1ccccc1`, the Potency result with CASKI, in the assay with Es-2, in the assay on HeLa, in the assay with Hek293T, with JEG-3 and with PA-1 was “inactive” throughout. In addition, the Potency result in the assay on SKOV3, in the assay with Tov-21-G and in the assay on Tov112D was “inactive” throughout.
Consider `O=C(Nc1ccccc1)OCC(CN1CCCCC1)OC(=O)Nc1ccccc1` (centres undefined), for which the Potency result in the assay with CASKI, in the assay with Es-2, in the assay with HeLa, with JEG-3, in the assay with PA-1 and with Tov-21-G was “inactive” in each case. Besides, the Potency entry with Tov112D is “inactive”.
For the molecule `CCOc1ccc(NC(C)=O)cc1`, the Potency result in the assay with CASKI, with Es-2, in the assay with HeLa, with Hek293T, in the assay on JEG-3 and with PA-1 was “inactive” throughout. The Potency result in the assay on SKOV3, in the assay on Tov-21-G and with Tov112D was “inactive” in each case.
As to `O=C(CCCN1CC=C(n2c(=O)[nH]c3ccccc32)CC1)c1ccc(F)cc1`, the Potency result in the assay on CASKI, in the assay with Es-2, in the assay on HeLa, with Hek293T, with JEG-3 and with Tov-21-G was “inactive” each time. Besides, in the assay with Tov112D, the Potency entry is “inactive”.
As to `O=C(Oc1cccc2cccnc12)c1ccccc1`, the Potency result in the assay on CASKI, in the assay with Es-2, in the assay with HeLa, in the assay on Hek293T, in the assay on JEG-3 and in the assay with OV90 was “inactive” in each case. For the same molecule, the Potency result in the assay on Tov-21-G and with Tov112D was “inactive” each time.
For the molecule `CN(C)CCC[C@@]1(c2ccc(F)cc2)OCc2cc(C#N)ccc21`, the Potency result in the assay with CASKI, in the assay on Es-2, in the assay on HeLa, in the assay with Hek293T, in the assay on JEG-3 and in the assay with PA-1 was “inactive” in each case. Also, the Potency entry with SKOV3, with Tov-21-G and with Tov112D was “inactive” each time.
With `O=S(=O)(O)c1ccc(O)cc1`, the Potency result with CASKI, in the assay on Es-2, with HeLa, in the assay with Hek293T, in the assay on JEG-3 and in the assay on PA-1 was “inactive” throughout. Also, the Potency entry with SKOV3, in the assay with Tov-21-G and in the assay on Tov112D was “inactive” throughout.
Turning to `Cl/C(=C\n1cncn1)c1ccc(Cl)cc1Cl`, the Potency result in the assay on CASKI, with Es-2, in the assay on Hek293T, with JEG-3, in the assay with OV90 and in the assay on PA-1 was “inactive” throughout. Also, the Potency entry with SKOV3, in the assay with Tov-21-G and in the assay on Tov112D was “inactive” in each case.
For `CCOc1ccccc1OCCN[C@H](C)Cc1ccc(OC)c(S(N)(=O)=O)c1`, the Potency entry with CASKI, in the assay with Es-2, with HeLa, with Hek293T, with JEG-3 and with PA-1 was “inactive” in each case. The Potency entry in the assay with SKOV3, in the assay with Tov-21-G and in the assay on Tov112D was “inactive” in each case.
As to `C[N+]1(CC2COC(c3ccccc3)(C3CCCCC3)O2)CCCCC1` (centres undefined), the Potency entry with CASKI, in the assay with Es-2, in the assay with HeLa, with Hek293T, in the assay on JEG-3 and in the assay with SKOV3 was “inactive” each time. Also, the Potency entry in the assay with Tov-21-G and with Tov112D was “inactive” throughout.
For the molecule `C=C[C@H]1CN2CC[C@H]1C[C@H]2[C@H](O)c1ccnc2ccc(OC)cc12`, the Potency entry in the assay on CASKI, in the assay on Es-2, in the assay with HeLa, with Hek293T, in the assay on JEG-3 and in the assay with PA-1 was “inactive” throughout. Moreover, the Potency entry in the assay on SKOV3, with Tov-21-G and in the assay on Tov112D was “inactive” each time.
For `Cc1ccc(O)c([C@H](CCN(C(C)C)C(C)C)c2ccccc2)c1`, the Potency result in the assay on CASKI, in the assay with Es-2, in the assay on HeLa, with Hek293T, with PA-1 and with SKOV3 was “inactive” in each case. In addition, the Potency entry with Tov-21-G and with Tov112D was “inactive” each time.
Regarding `Cc1nc(-c2ccc(Cl)cc2)oc1COC(C)(C)C(=O)O`, the Potency entry in the assay on CASKI, with Es-2, in the assay on HeLa, in the assay on Hek293T, with JEG-3 and with PA-1 was “inactive” throughout. The Potency entry with SKOV3, in the assay with Tov-21-G and in the assay on Tov112D was “inactive” throughout.
Take `C#C[C@]1(O)CC[C@H]2[C@@H]3CCC4=Cc5oncc5C[C@]4(C)[C@H]3CC[C@@]21C`: the Potency entry in the assay on CASKI, in the assay on Es-2, with JEG-3, in the assay on OV90, with Tov-21-G and with Tov112D was “inactive” in each case. The Potency is 0.794 µM (active) in the assay on HeLa and 10 µM (active) in the assay with PA-1.
For the molecule `CCOC(=O)C(C#N)=C(c1ccccc1)c1ccccc1`, the Potency result with CASKI, in the assay with Es-2, with HeLa, in the assay on Hek293T, in the assay with JEG-3 and in the assay with PA-1 was “inactive” each time. Moreover, the Potency entry in the assay with SKOV3, with Tov-21-G and in the assay with Tov112D was “inactive” each time.
As to `O=C(NC1CCN(CCc2c[nH]c3ccccc23)CC1)c1ccccc1`, the Potency result in the assay on CASKI, in the assay with Es-2, in the assay on Hek293T, in the assay with JEG-3, in the assay with OV90 and with PA-1 was “inactive” in each case. The Potency result in the assay on SKOV3, in the assay with Tov-21-G and in the assay on Tov112D was “inactive” each time.
For `N#C/C(=C1\SCC(c2ccccc2Cl)S1)n1ccnc1` (centres undefined), the Potency result with CASKI, in the assay on Es-2, in the assay on Hek293T, in the assay with JEG-3, in the assay with OV90 and in the assay on PA-1 was “inactive” in each case. For the same molecule, the Potency result in the assay with Tov-21-G and in the assay with Tov112D was “inactive” throughout.
Regarding `Oc1ccccc1C=NCc1ccccc1`, the Potency entry in the assay on CASKI, in the assay with Es-2, in the assay with HeLa, in the assay with Hek293T, with JEG-3 and in the assay on SKOV3 was “inactive” in each case. Moreover, the Potency result in the assay with Tov-21-G and with Tov112D was “inactive” throughout.
Regarding `CC(=O)OC[C@H]1O[C@@H](n2ncc(=O)[nH]c2=O)[C@H](OC(C)=O)[C@@H]1OC(C)=O`, the Potency result with HeLa, in the assay with Hek293T, in the assay on JEG-3, with OV90, in the assay on SKOV3 and in the assay with Tov112D was “inactive” in each case.
